SARS 3CLpro inh: SARS-CoV 3CLpro protease inhibition. actives 0.14% (n = 290,000). recombinant SARS-CoV 3CLpro, quenched FRET peptide cleavage. inhibition, % at 6 µM. AID 1706; in the data active = inhibition above about 12%
FBA Mtb inh: Mtb fructose-bisphosphate aldolase inhibition; P9WQA3; purified M. tuberculosis FBA, fluorescence read-out; inhibition, % at 1 µM; actives 2.3% (n = 360,000); AID 588726; in the data active = inhibition above about 27%
Target sequence (P9WQA3 whole entry, looked up): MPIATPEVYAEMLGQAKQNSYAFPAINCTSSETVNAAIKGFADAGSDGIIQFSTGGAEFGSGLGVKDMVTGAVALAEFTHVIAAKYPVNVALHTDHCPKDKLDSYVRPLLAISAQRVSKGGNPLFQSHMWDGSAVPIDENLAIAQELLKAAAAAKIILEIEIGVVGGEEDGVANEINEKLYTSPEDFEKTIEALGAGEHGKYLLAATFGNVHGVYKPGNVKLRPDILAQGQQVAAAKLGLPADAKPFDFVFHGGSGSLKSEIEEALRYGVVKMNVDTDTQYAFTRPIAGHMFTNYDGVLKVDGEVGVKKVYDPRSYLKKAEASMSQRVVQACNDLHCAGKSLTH
FadD28 binding: blocks FadD28 binding to the bisubstrate probe; fluorescence polarization; inhibition, % at 12.5 µM; actives 0.22% (n = 360,000); AID 588549; in the data active = inhibition above about 8.5%, passing the limit was not always enough
GDH-TPI inh: inhibits GDH-TPI coupling enzymes, artifact for Mtb FBA screen; GDH-TPI coupled enzyme counterscreen, NADH absorbance; inhibition, % at 4.8 µM; actives 1.2% (n = 360,000); in the data active = inhibition above about 30%
BioA inh: blocks M. tuberculosis BioA enzyme activity | purified M. tuberculosis BioA enzyme, plate reader | inhibition, % at 9.99 µM | actives 0.096% (n = 360,000) | AID 602481; in the data active = inhibition above about 40%
Each line names hits and unclear results; the compound was inactive in the other large screens. Only some compounds are listed: those with a hit (about 3.1% of all), similar ones and a draw of the others.

COc1ccc(N2C(N)=C(C#N)C(c3ccsc3)C3=C2CCCC3=O)c(OC)c1 (stereo not given)	none
O=C(O)c1ccc(N/N=C/c2ccc(OC(=O)c3cccc(Cl)c3)cc2)cc1	GDH-TPI inh 31
CCC(=O)N(C)C[C@H]1Oc2cc(C#Cc3ccccc3)ccc2S(=O)(=O)N([C@@H](C)CO)C[C@@H]1C	none (no result: SARS 3CLpro inh, FBA Mtb inh, FadD28 binding, GDH-TPI inh)
COc1cc(/C=C2/C(=O)NN(c3ccccc3)C2=O)cc(Br)c1O	none
CNC[C@H]1OCCCC[C@@H](C)Oc2ccc(NC(=O)Nc3c(C)noc3C)cc2C(=O)N([C@@H](C)CO)C[C@H]1C	none (no result: SARS 3CLpro inh, FBA Mtb inh, FadD28 binding, GDH-TPI inh)
Nc1[nH]c(N=NC(=O)c2ccc(F)cc2)c2ccccc12	GDH-TPI inh 33 (no result: BioA inh)
O=C(N/N=C/C=C/c1ccccc1)c1cccc(Br)c1	GDH-TPI inh 65
CSc1nc2nc(C(F)(F)F)cc(-c3ccccc3)n2n1	FBA Mtb inh 34
CCN(C(=O)CN1C(=O)S/C(=C\c2ccc(F)cc2)C1=O)C1CCS(=O)(=O)C1 (stereo not given)	GDH-TPI inh 36
Cc1noc(C)c1S(=O)(=O)N(C)C[C@H]1OCCCC[C@H](C)Oc2ccc(NS(=O)(=O)c3cccs3)cc2C(=O)N([C@@H](C)CO)C[C@@H]1C	none (no result: SARS 3CLpro inh, FBA Mtb inh, FadD28 binding, GDH-TPI inh)
CC(=O)c1cccc(Nc2c3c(nc4ccccc24)CCC3)c1	none
CC(=O)Nc1sc(N/N=C/c2ccc(O)cc2)nc1-c1ccc(C)cc1	GDH-TPI inh 35 (no result: BioA inh)
CCN(CC)c1ccc(C(=O)c2ccccc2C(=O)O)c(O)c1	GDH-TPI inh 42
O=C(Nc1cccc(C(F)(F)F)c1)/C(=C\c1ccco1)NC(=O)c1cccs1	GDH-TPI inh 35
Cc1ccc(C(=O)N/N=C/C=C/c2ccccc2)cc1	GDH-TPI inh 31 (no result: BioA inh)
CC(C)CS(=O)(=O)C1=NN2C(=N)/C(=C\c3ccc(OC(=O)c4ccco4)cc3)C(=O)N=C2S1	GDH-TPI inh 34
CCCC(=O)Nc1nnc(-c2cccc(OCC)c2)s1	none
O=c1[nH]ncc(N/N=C\c2cccs2)c1Cl	GDH-TPI inh 36 (no result: BioA inh)
CO[C@@H]1CN(C)C(=O)c2cc(NC(=O)C3CC3)ccc2OC[C@H](C)N(Cc2cccc(F)c2)C[C@H]1C	none (no result: SARS 3CLpro inh, FBA Mtb inh, FadD28 binding, GDH-TPI inh)
C/C=C/c1ccc2c(c1)O[C@H](CN(C)C(=O)C1CCOCC1)[C@H](C)CN([C@H](C)CO)S2(=O)=O	none (no result: SARS 3CLpro inh, FBA Mtb inh, FadD28 binding, GDH-TPI inh)
COc1cccc2c1C(=O)c1c(O)c3c(c(O)c1C2=O)C[C@](O)(C(C)=O)C[C@H]3O[C@@H]1C[C@@H](N)[C@@H](O)[C@@H](C)O1	FadD28 binding 62 (no result: SARS 3CLpro inh)
CC(C)(C)c1ccc(-c2nc(C#N)c(NCc3cccnc3)o2)cc1	none
Nc1c(S(=O)(=O)c2cccs2)c2nc3ccccc3nc2n1Cc1cccs1	FBA Mtb inh 119
CCN(CC)c1ccc(/C=N/Nc2nc(C)cc(C)n2)cc1	none
COc1cccc(-c2nnc(NC(=O)c3ccco3)s2)c1	GDH-TPI inh 41
C[C@@H]1CCCCO[C@H](CN(C)S(C)(=O)=O)[C@@H](C)CN([C@@H](C)CO)C(=O)c2cc(NS(=O)(=O)c3ccc(F)cc3)ccc2O1	none (no result: SARS 3CLpro inh, FBA Mtb inh, FadD28 binding, GDH-TPI inh)
COc1ccc(-c2nnc(Nc3nc4c(OC)cccc4s3)o2)c(OC)c1	FBA Mtb inh 60, GDH-TPI inh 69
C[C@H](CO)N1C[C@H](C)[C@H](CN(C)C(=O)c2ccccc2)Oc2ncc(-c3ccc(C#N)cc3)cc2C1=O	none (no result: SARS 3CLpro inh, FBA Mtb inh, FadD28 binding, GDH-TPI inh)
COc1ccc(NC(=O)N(C)C[C@H]2Oc3c(NS(=O)(=O)c4cccs4)cccc3C(=O)N([C@@H](C)CO)C[C@H]2C)cc1	none (no result: SARS 3CLpro inh, FBA Mtb inh, FadD28 binding, GDH-TPI inh)
CC(C)NC(=O)N(C)C[C@H]1Oc2cc(C#Cc3ccccn3)ccc2S(=O)(=O)N([C@H](C)CO)C[C@H]1C	none (no result: SARS 3CLpro inh, FBA Mtb inh, FadD28 binding, GDH-TPI inh)
Cc1ccc(NS(=O)(=O)c2cc(C(=O)NCc3ccccn3)ccc2Cl)cc1	none
COc1cc(/C=N/NC(=S)Nc2cccc(C(=O)O)c2)ccc1O	GDH-TPI inh 32
Cc1ccc(S(=O)(=O)Nc2nc3c(s2)C(=O)CC(C)(C)C3)cc1	none (no result: BioA inh)
CN(C)c1ccc(/C=N/NC(=O)c2ccc3nc[nH]c3c2)cc1	GDH-TPI inh 56 (no result: BioA inh)
CCOc1ccc(/C=C/C(O)=C2/C(=O)N(C)C3(C)CC2c2ccccc2O3)cc1OC (stereo not given)	GDH-TPI inh 39
C=CC[C@]1(C(=O)N(C)C)N=C(c2ccc(OCCCO)cc2)O[C@H]1c1ccccc1	none (no result: SARS 3CLpro inh, FBA Mtb inh, FadD28 binding, GDH-TPI inh)
Cc1occc1C(=O)NC(C)C1CCCO1 (stereo not given)	FBA Mtb inh 33
CCOC(=O)c1cc(-c2cccs2)nc2c1c(C)nn2-c1ccccn1	GDH-TPI inh 37
CCOc1ccccc1/C=C\c1nc(O)c([N+](=O)[O-])c(=O)[nH]1	GDH-TPI inh 37
CCC(=O)N1C[C@@H]2[C@H](c3ccccc31)[C@H](CO)N2C(=O)Nc1ccccc1F	none (no result: SARS 3CLpro inh, FBA Mtb inh, FadD28 binding, GDH-TPI inh)
COc1cc2cc(Oc3ccc4ccc(=O)oc4c3)c(=O)oc2cc1OC1OC(COC(=O)CC(C)(O)CC(=O)O)C(O)C(O)C1O (stereo not given)	GDH-TPI inh 32

Source: PubChem BioAssay
